# HT1080-NT tox = kills 2HG-producing HT-1080-NT fibrosarcoma cells; HT-1080-NT fibrosarcoma viability, CellTiter-Glo ATP luminescence, 48 h; Potency, µM (highest dose often 46.1 µM), most hits filed as cytotoxic; 360,000 compounds, 1.6% hits; AID 686970;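 note: NT is the 2HG producing partner of a matched IDH1 knockdown line; nearly all actives have a fitted effect of over 55% in size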
#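 Luminescent CellTiter-Glo readout after 48 hours of compound exposure at 37 degrees C defined viability of HT-1080-NT cells. Activity was normalized to DMSO wells and cell-free media wells; concentration-response curves were fitted and assigned curve classes.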
# MCF10A rerep = inducers of DNA re-replication in MCF 10A breast cells | Potency, µM (series often up to 46.1 µM), hits mostly activators | AID 624296 | 350,000 compounds, 2.9% hits | MCF 10A DNA re-replication, Hoechst nuclear intensity, 48 h; note: nearly all actives have a fitted effect of over 50% in size
# KB-V1 MDR tox = kills drug-selected multidrug resistant KB-V1 cells. Potency, µM (top dose mostly 46.1 µM), hits mostly cytotoxic. AID 1347076. KB-V1 MDR cells viability, CellTiter-Glo, 72 h. 400,000 compounds, 3.4% hits; note: nearly all actives have a fitted effect of over 60% in size
#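 Readout: CellTiter-Glo luminescence, 10 min after addition. Cells: KB-V1 MDR subline, 72 h at 37 degrees C with compound. Analysis: corrected, normalized data fitted to concentration-effect curves.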
# HT1080 IDH1KD tx = HT-1080 IDH1 knockdown cell toxicity (counter line); AID 686971; 360,000 compounds, 2% hits; HT-1080 IDH1 knockdown viability, ATP luminescence, 48 h; Potency, µM (titrated, usually from 46.1 µM), usual class: cytotoxic
#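 Knockdown cells (IDH1KD HT-1080) received compounds 2 h after plating at 750 cells/well and were kept 48 h at 37 °C in 5% FBS RPMI. A CellTiter-Glo luminescence read gave % activity for curve fitting.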
# SW480 rereplic = induces DNA re-replication in SW480 colon adenocarcinoma cells; SW480 DNA re-replication, Hoechst DNA content imaging, 48 h; Potency, µM (titrated, usually from 46.1 µM), usual class: activators; 340,000 compounds, 1.8% hits; note: nearly all actives have a fitted effect of over 55% in size
#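 250 cells/well; 23 nL cpd via pin tool; 48 hr, 37 C, 5% CO2; Hoechst 40 min; imager read of total nuclear intensity, ex 405/em 500-530 nm.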
# KB-3-1 tox = KB-3-1 parental cell cytotoxicity; KB-3-1 viability, CellTiter-Glo ATP luminescence, 72 h; Potency, µM (highest dose often 46.1 µM), actives largely listed as cytotoxic; 400,000 compounds, 1.4% hits; note: nearly all actives have a fitted effect of over 60% in size
#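 Cytotoxicity measured as CellTiter-Glo luminescence after 72 h at 37 C. Compound titrations were pinned onto drug-naive KB-3-1 parental adenocarcinoma cells grown in DMEM with 10% FBS, and normalized data fitted to concentration-response curves.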
# Hits are given with their value; . = inactive; ? = inconclusive; / = not tested or not shown; ! = not confirmed by another sample. The list is not random: actives were taken first. Their share in the collection is about 8%. Calls come from the whole dose curve; as a rule, active = well fitted curve in the direction sought with a large enough effect; inconclusive = small, poorly fitted or top-dose-only effect, or another doubt; inactive = no such curve, though single readings can be large; an effect the other way counts as inactive or inconclusive.
SMILES,HT1080-NT tox,MCF10A rerep,KB-V1 MDR tox,HT1080 IDH1KD tx,SW480 rereplic,KB-3-1 tox
O=C(C1CC1)N1CCc2cc(Br)cc(S(=O)(=O)N3CCCCCC3)c21,.,?,9.2µM,.,.,?
CCCCn1cc(S(=O)(=O)c2cc(C)ccc2C)c(=O)c2cc(F)c(F)cc21,/,/,.,/,/,.
COC(=O)c1cnc(Nc2nc(C(N)Cc3ccc(OC)cc3)cs2)nc1C(F)(F)F (stereo not given),23µM,/,.,?,/,.
CCN(CC)S(=O)(=O)c1csc(C(=O)NCc2ccccc2)c1,.,.,21µM,.,.,.
Cc1onc(-c2c(F)cccc2Cl)c1C(=O)OCC(=O)NC(c1ccccc1)c1ccccc1,.,.,6.51µM,?,.,.
COc1ccc(CNC(=O)c2cc3c(=O)n(Cc4cccs4)ccc3nc2C)cc1,/,/,.,/,/,18.4µM
COc1ccc(-n2c(=O)c3ccccc3n(Cc3ccccc3C)c2=O)c(OC)c1,/,/,.,/,/,.
COc1ccccc1NC(=O)C(CC(C)C)NC(=O)C1CCCCC1 (stereo not given),.,.,4.1µM,.,.,.
CC1CN(C(=O)c2cc3c(=O)n4ccccc4nc3s2)CC(C)O1 (stereo not given),.,.,.,.,.,.
N#Cc1c(N2CCSCC2)nsc1-c1ccccc1Cl,.,?,4.61µM,?,?,3.66µM
COc1ccccc1N(CC(=O)NCC1CCCO1)C(=O)CNS(=O)(=O)c1ccc(Cl)cc1 (stereo not given),.,.,.,.,0.73µM,.
O=[N+]([O-])c1nn(-c2ccccc2)n(O)c1=NC1CCN(Cc2ccccc2)CC1,.,?,?,.,10µM,.
O=C1C(=O)c2ccccc2C(O)=C1C1CCC(c2ccc(Cl)cc2)CC1 (stereo not given),?,0.033µM,?,.,.,?
COc1ccc(-c2cc(C(=O)Oc3ccc(C#N)cc3)no2)cc1,/,/,?,/,/,.
Cc1cc(=O)n2nc(N3CCC(C(=O)Nc4ccc(C)c(Cl)c4)CC3)sc2n1,/,/,.,/,/,.
O=C(N/C(=C\c1cccs1)C(=O)N1CCCCCC1)c1ccccc1,.,.,.,.,.,.
C=CCn1c(SCc2csc(C)n2)nc2sc3c(c2c1=O)CCC(C)C3 (stereo not given),.,21µM,.,.,.,.
COc1cc2cc(C)c3nnc(SCC(=O)Nc4cc(C)on4)n3c2cc1OC,.,.,.,.,.,.
CSc1nn(Cc2ccccc2C)c(NC(C)=O)c1S(=O)(=O)c1ccc(C)cc1,/,/,.,/,/,.
Cc1cnc(C=NNC(N)=S)c2cccc(N)c12,.,.,7.3µM,?,?,.
Cc1oc(-c2ccccc2)nc1Cn1cccc1C1=NC(c2ccccc2)CO1 (stereo not given),.,?,12µM,?,?,16µM
O=S(=O)(c1ccc(F)cc1)n1ccc(-c2cccc(OCc3c(F)cccc3Cl)c2)n1,.,.,21µM,.,.,?
O=C(NC(c1ccc(-c2ccccc2)cc1)c1cnccn1)C1CCN(CCOc2ccc(F)cc2)CC1 (stereo not given),?,/,.,16.4µM,/,?
CCC(C)NC(=O)Cn1c(=O)n(Cc2ccc(C(=O)NCc3ccc(C)cc3)cc2)c(=O)c2ccccc21 (stereo not given),/,/,.,/,/,.
COc1ccc(-c2noc(COc3cc(C)ccc3C)n2)cc1OC,/,/,.,/,/,.
SMILES,HT1080-NT tox,MCF10A rerep,KB-V1 MDR tox,HT1080 IDH1KD tx,SW480 rereplic,KB-3-1 tox
Cc1noc(C)c1CCC(=O)Nc1c(C(C)C)cccc1C(C)C,.,.,15µM,.,.,.
Cc1ccc(C)c(N2CCN(C(=O)C3CCCN(S(=O)(=O)c4ccc5c(c4)oc(=O)n5C)C3)CC2)c1 (stereo not given),/,/,.,/,/,.
COc1ccc(C=C(C(=O)c2ccccc2)c2ccccc2)cc1,.,/,?,.,/,?
CCOC(=O)/C=c1\s/c(=C\c2ccc(C#N)cc2)c(=O)n1CC(=O)NCc1ccco1,.,?,.,.,.,.
O=C(/C=C/Nc1ccccc1O)c1ccco1,.,.,.,.,.,.
COc1ccc2oc(-c3ccc(C)c(NC(=O)c4ccc5c(c4)OCCO5)c3)nc2c1,/,/,.,/,/,.
N#Cc1c(C(F)(F)F)cc(-c2ccc(F)cc2)[nH]c1=O,.,21µM,.,.,.,.
Cc1[nH]c2ccc(F)cc2c(=O)c1SC(F)(F)C(F)C(F)(F)F (stereo not given),.,.,.,?,.,.
CCN(Cc1ccccc1)c1ccc(/C=C/c2nccc3ccccc23)cc1,/,/,.,/,/,.
Cc1nn(Cc2ccc(C(=O)NN)cc2)c(C)c1Cl,.,.,.,?,.,.
CSc1cccc(N2C(=O)N(CC(=O)NCc3ccccc3Cl)c3ccccc3S2(=O)=O)c1,/,/,.,/,/,.
Cc1ccc(Cl)cc1N1CCN(S(=O)(=O)c2ccc3[nH]c(=O)c(=O)[nH]c3c2)CC1,.,.,.,.,.,.
Cc1noc(C)c1COc1ccc(C(=O)NCCc2ccccn2)cc1,.,3.26µM,.,.,.,.
COc1ccc(CNC(=O)C2CCN(S(=O)(=O)c3cccc(-c4noc(C)n4)c3)CC2)cc1,/,/,.,/,/,.
NC(=O)C1CCN(c2nc(C3CC3)nc3c2nnn3Cc2ccccc2)CC1,?,.,.,.,.,.
COc1ccc(C(=O)c2oc3ccccc3c2NC(=O)c2nc(SC)ncc2Cl)cc1Cl,/,/,.,/,/,.
O=C(CCC1N=C2c3ccccc3N=C(SCc3ccc(F)cc3)N2C1=O)NC1CCCCC1 (stereo not given),/,/,.,/,/,.
CC(C)Sc1ncc(Cl)c(C(=O)Nc2ccc(S(=O)(=O)N3CCCCC3C)cc2)n1 (stereo not given),/,/,.,/,/,.
Cc1ccc(CNc2oc(COc3ccccc3Cl)nc2C#N)cc1,.,4.1µM,.,.,12µM,.
COc1cccc2c(=O)c(SC(F)(F)C(F)C(F)(F)F)c(C)[nH]c12 (stereo not given),?,?,.,21µM,16µM,?
O=Cc1c(Sc2ccccc2)nc2ccccn2c1=O,?,?,?,?,.,14.6µM
FC(F)Sc1ccc(-n2cc(-c3ccccc3)[n+]3c2CCC3)cc1,.,.,.,.,.,14.6µM
CNC(=O)CN1C(=O)COc2ccc(S(=O)(=O)N3CCC(C)CC3)cc21,/,/,?,/,/,.
Nc1ncnc2c1ncn2C1C=C(CO)C(O)C1O (stereo not given),?,?,?,?,?,8.2µM
CC(C)C[C@H](NC(=O)c1[nH]cnc1C(=O)Nc1ccc(CNC(=O)OC(C)(C)C)cc1)C(=O)OC(C)(C)C,?,?,?,18µM,.,.
C/C(CCc1ccco1)=N/NC(=O)CCC(=O)Nc1cccc(Cl)c1,.,.,?,.,.,.
CN(C)c1ccc(/C=C/c2nc3ccccc3s2)cc1,?,?,13µM!,?,9.2µM,16µM!
